Pf growth 48h: inhibits P. falciparum growth in the first generation, 48 h; Potency, µM (series often up to 28.7 µM), without a hit: top-dose activity change, negative = inhibition, actives largely listed as inhibitors; P. falciparum luciferase growth in erythrocytes, 48 h; 310,000 compounds, 5.9% hits; note: % is set by controls: 0 for no effect and ±100 for the full control effect
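Firefly luciferase activity from engineered P. falciparum reports growth; inhibitors lower the luminescent signal. Cultures contained 2% hematocrit erythrocytes at 0.1% final parasitemia.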
Pf growth 96h: inhibits malaria parasite growth, 96 h; AID 504834; Potency, µM (highest dose often 28.7 µM), without a hit: at the highest dose activity change, negative = inhibition, hits mostly inhibitors; P. falciparum luciferase reporter growth, 96 h; 320,000 compounds, 6.9% hits; note: % is set by controls: 0 for no effect and ±100 for the full control effect
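Delayed-death screen, second-generation endpoint: infected erythrocytes, 2% hematocrit, 0.05% parasitemia final; 96 hours at 37 C, 5% CO2; luciferase detection reagent; luminescence decrease equals reduced growth.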
SARS PLpro yeast: SARS-CoV PLP inhibition in yeast. S. cerevisiae expressing SARS-CoV PLpro, growth rescue. 330,000 compounds, 0.19% hits. Potency, µM (doses to about 32.9 µM), for inactives: at the highest dose activity, positive = growth rescue, usual class: activators. AID 485353; calls by dose curve; note: 0% is about no effect; nearly all actives have a fitted effect of over 55% in size
Sm TGR inh: S. mansoni TGR enzyme inhibition. 360,000 compounds, 3% hits. AID 485364. Q962Y6. purified TGR, DTNB reduction, TNB absorbance 405 nm. Potency, µM (doses to about 114 µM), inactives show top-dose activity change, negative = inhibition, actives largely listed as inhibitors; note: % is set by controls: 0 for no effect and ±100 for the full control effect; nearly all actives have a fitted effect of over 60% in size
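TGR 20 nM + NADPH 100 uM (dispensed conc.), cpd preinc 15 min RT; start with NADPH (500 uM addition) then DTNB (15 mM addition). Kinetic TNB absorbance, 405 nm filter. Four-parameter Hill fit across titration.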
* marks the source's active call; other numbers are inactive results; ? = inconclusive; . = no result shown; [ ] = remark or other dose. Only some compounds are listed: those with a hit (about 12% of all), similar ones and a draw of the others. Unless noted, calls come from the whole dose curve; as a rule, active = well fitted curve in the direction sought with a large enough effect; inconclusive = small, poorly fitted or top-dose-only effect, or another doubt; inactive = no such curve, though single readings can be large; an effect the other way counts as inactive or inconclusive. Potency is the fitted concentration of half-maximal effect.

SMILES	Pf growth 48h	Pf growth 96h	SARS PLpro yeast	Sm TGR inh
CCCNC(=O)C1CCN(c2ccc(S(=O)(=O)N3CCOCC3)cc2Cl)CC1	13µM*	?	-19%	3%
CC(=O)c1cccc(NC(=O)[C@H](Cc2ccccc2)N2Cc3ccccc3C2=O)c1	.	.	.	9%
COc1ccc(C(=O)Nc2c(C)csc2C(=O)O)cc1	6%	?	0%	15%
CC(Oc1ccccc1)C(=O)Nc1nnc(S(=O)(=O)N(C)c2ccccc2)s1 (stereo unspecified)	-7%	4%	?	-25%
N/C(CCS(=O)(=O)c1ccc(Cl)cc1)=N\OC(=O)c1ccccc1C(F)(F)F	3.7µM*	9.3µM*	-2%	-16%
Cc1cc(CN(C)C(=O)CC2C(=O)NCCN2Cc2ccc(-c3ccccc3)cc2)on1 (stereo unspecified)	-17%	10µM*	5%	?
O=C(Nc1ccc(F)c(F)c1)C1CCN(S(=O)(=O)c2cccs2)CC1	?	?	4%	-1%
O=C(CSc1ncn[nH]1)N1N=C2/C(=C/c3ccco3)CCCC2C1c1ccco1 (stereo unspecified)	12µM*	.	-11%	-32%
COCCNC(=O)CN(C(=O)Cn1nnc2ccccc21)c1ccc(F)c(Cl)c1	18%	10µM*	11%	-14%
CN1CCN(CC(O)COC(c2ccc(Cl)cc2)c2ccc(Cl)cc2)CC1 (stereo unspecified)	.	9.3µM*	1%	-15%
Cc1ccc(S(=O)(=O)Cc2ccc(C(=O)NCCc3ccccc3)o2)cc1	-29%	-20%	3%	-1%
Cn1nnnc1SCC(=O)NCC(=O)c1ccccc1	45%	6%[5.75 µM]	6%	20µM*
O=C(O)Cc1c(-c2ccccc2)c2cc(Br)ccc2[nH]c1=O	-16%	18%	-1%	7%
COc1cc(-c2nc(-c3cccc(C(F)(F)F)c3)no2)cc(OC)c1OC	?	12µM*	8%	1%
COCCCNC(c1ccccc1)c1ccncc1 (stereo unspecified)	-2%	2.6µM*	4%	-21%
O=C(/C=C/c1ccc(Br)o1)NC(c1ccccc1)c1ccccc1	12µM*	?	-37%	45µM*
CCOc1ccccc1NC(=O)CCCc1nc(-c2ccccc2Cl)no1	.	.	.	9%
CCc1ccc(CNC(=O)c2cc3c(s2)-c2ccccc2OC3)cc1	.	.	.	-1%
COc1ccc(C2C(=O)N(C3CCCCCC3)CC(=O)N2Cc2ccccc2)cc1 (stereo unspecified)	.	.	.	11%
CC(C)OC(=O)CSc1nnc(CNc2nc(-c3ccccc3)cs2)n1C	2.3µM*	88%	3%	1%
CN1CCN(c2ccc(CNS(=O)(=O)c3ccc(Cl)cc3)cc2)CC1	-8%	5%	1%	-1%
COc1ccc(S(=O)(=O)Cc2ccc(C(=O)N3CCc4ccccc4C3)o2)cc1	.	-28%	-4%	20µM*
O=S(=O)(c1ccc2ccccc2c1)N1CCN(C2CCN(Cc3ccccc3)CC2)CC1	?	1%	1%	-18%
COc1ccccc1-c1nnc(SCC(=O)Nc2cccnc2Cl)n1C	.	.	-6%	.
O=C1COc2ccc(C(=O)CSc3nc4ccccc4c(=O)n3-c3ccc(Cl)c(Cl)c3)cc2N1	10µM*	?	1%	.
SMILES	Pf growth 48h	Pf growth 96h	SARS PLpro yeast	Sm TGR inh
OCCc1c[nH]c2ccc(OCc3ccccc3)cc12	0%	-6%	-2%	7%
CC(=O)N1c2ccc(S(=O)(=O)N3CCC(C(=O)NC4CCC(C)CC4)CC3)cc2CC1C (stereo unspecified)	?	5.2µM*	0%	-7%
CC1(C)Cc2c(c(N3CCCC3)nc3sc(C(=O)Nc4ccccc4)c(N)c23)CO1	15µM*	13µM*	-4%	4%
Cc1ccc(S(=O)(=O)N(C)C)cc1NC(=O)C1CCCN(C(=O)c2ccc(Cl)cc2)C1 (stereo unspecified)	7.4µM*	4.7µM*	-2%	0%
CCOC(=O)C1=C(c2ccccc2)Nc2ncnn2C1c1ccc(OC)c(OC)c1OC (stereo unspecified)	-6%	?	1%	6%
CCc1ccc(CSc2nc(-c3ccccc3OC)nc3c2Cc2c(CO)cnc(C)c2O3)cc1	.	.	.	0%
N#CC1=C(N)C(C#N)(C#N)[C@H](c2ccncc2)[C@H]2CC3(CC=C12)OCCO3	-12%	4%	4%	79µM*
Cc1cccc(N2CCN(C(=O)CN3C(=O)COc4ccc(S(=O)(=O)N5CCC(C)CC5)cc43)CC2)c1C	.	.	.	3%

Compound activity as filed in PubChem.
